Only some compounds are listed: those with a hit (about 12% of all), similar ones and a draw of the others.
USP8 inh: blocks human USP8 ubiquitin-rhodamine cleavage; P40818; purified USP8, Ub-rhodamine cleavage fluorescence, 30 min; inhibition, % at 20 µM; 47,000 tested, 4.2% active
Target sequence (P40818 whole entry, looked up): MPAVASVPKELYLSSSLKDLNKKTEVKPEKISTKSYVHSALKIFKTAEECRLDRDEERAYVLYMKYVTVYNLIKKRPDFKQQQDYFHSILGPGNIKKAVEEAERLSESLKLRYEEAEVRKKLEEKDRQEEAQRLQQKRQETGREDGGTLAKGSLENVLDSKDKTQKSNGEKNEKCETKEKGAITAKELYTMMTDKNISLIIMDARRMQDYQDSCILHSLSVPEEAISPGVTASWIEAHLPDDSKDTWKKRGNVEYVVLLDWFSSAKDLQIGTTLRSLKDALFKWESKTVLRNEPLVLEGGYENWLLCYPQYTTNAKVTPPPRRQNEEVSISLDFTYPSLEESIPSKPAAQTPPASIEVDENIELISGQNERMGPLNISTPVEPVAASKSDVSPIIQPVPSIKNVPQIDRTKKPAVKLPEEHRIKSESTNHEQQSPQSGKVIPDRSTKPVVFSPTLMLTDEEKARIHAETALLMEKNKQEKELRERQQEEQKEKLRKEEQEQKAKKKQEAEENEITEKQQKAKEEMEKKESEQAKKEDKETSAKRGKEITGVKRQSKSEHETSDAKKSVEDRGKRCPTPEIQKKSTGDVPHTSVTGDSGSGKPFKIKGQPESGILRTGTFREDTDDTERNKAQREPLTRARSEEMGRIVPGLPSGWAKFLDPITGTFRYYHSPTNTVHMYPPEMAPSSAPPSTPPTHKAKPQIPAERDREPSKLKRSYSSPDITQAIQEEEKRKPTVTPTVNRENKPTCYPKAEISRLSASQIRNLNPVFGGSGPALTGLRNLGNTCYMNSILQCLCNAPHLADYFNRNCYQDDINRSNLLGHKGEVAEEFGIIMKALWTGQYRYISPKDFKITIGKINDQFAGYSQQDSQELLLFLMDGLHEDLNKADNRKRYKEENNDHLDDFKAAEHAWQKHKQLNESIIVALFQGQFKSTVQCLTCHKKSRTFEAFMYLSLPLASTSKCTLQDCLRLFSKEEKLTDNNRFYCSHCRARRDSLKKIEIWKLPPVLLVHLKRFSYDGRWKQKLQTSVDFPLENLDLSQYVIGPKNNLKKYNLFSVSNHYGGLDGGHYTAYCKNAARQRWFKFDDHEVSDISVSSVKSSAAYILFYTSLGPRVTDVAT
USP17 inh: blocks human USP17 ubiquitin-rhodamine cleavage; inhibition, % at 50 µM; 47,000 tested, 6.5% active; A8MUK1; purified USP17, Ub-rhodamine cleavage fluorescence, 3 h; AID 1645855
USP30 block: human USP30 deubiquitinase inhibition | Q70CQ3 | purified USP30, Ub-rhodamine cleavage fluorescence | inhibition, % at 25 µM | 47,000 tested, 5.3% active
Active calls of the source: *; · = no result given. Rule as the data show it: active = inhibition above about 30%; inactive = the rest.

SMILES	USP8 inh	USP17 inh	USP30 block
CCC(=O)Nc1c(C)noc1/C=C/c1ccc(S(=O)(=O)N(C)Cc2ccccc2)s1	-0.1	0.6	-7.8
Cc1cc(=O)n2[nH]c(CNc3ccc(C)c(Cl)c3)nc2n1	11.5	16.5	15.2
COc1ccc(-c2cc3nc(C)cc(Nc4cccc(C)c4)n3n2)cc1OC	-3.7	-4.8	-15.8
O=C(Nc1ccccc1F)c1cc(-c2cccnc2)n[nH]1	2.4	69.8*	·
O=C1NCc2ccccc2CC12CCN(Cc1cccc(F)c1F)C2 (stereo unspecified)	-5.7	-19.5	-67.0
O=C(c1cccc(F)c1)N1CCC2(CCCN2CC2CC2)CC1	-37.8	2.0	-0.1
O=C(Nc1ccc(F)cc1)Nc1ccccc1OCc1cc(=O)n2ccccc2n1	42.8*	41.2*	46.4*
COc1ccc(CNC(=O)C(C)Nc2cc(Cl)c(OC)cc2OC)cc1 (stereo unspecified)	0.6	25.4	0.5
O=C(c1ccco1)[C@@H]1[C@@H]2CCCN2[C@]2(C(=O)Nc3c(Cl)cccc32)[C@@]12C(=O)Nc1ccccc12	-26.8	-16.3	-65.5
Fc1ccc(Cn2c(C3CCCO3)nc3ccccc32)cc1 (stereo unspecified)	6.6	-3.6	9.6
Cc1ccc(SCCS(=O)(=O)c2ccc(F)cc2)cc1	6.0	5.8	2.1
NC(=O)C1CCN(C(=O)c2nnn(-c3ccc(OC(F)(F)F)cc3)n2)CC1	-3.2	-2.2	11.8
C=C1CCC[C@]2(C)C[C@H]3OC(=O)[C@H](CNCCc4ccccc4OC)C3CC12 (stereo partly specified)	3.3	7.3	47.5*
O=C(c1ccc(F)cc1)C1CC1c1c(F)cccc1Cl (stereo unspecified)	0.7	8.0	-17.8
CC(=O)NC(Cc1ccc(C)cc1)C(=O)NC1CCN(c2nc(C)cc(C)c2C#N)CC1 (stereo unspecified)	-2.8	-25.3	-46.9
COCCN(Cc1ccc(F)cc1)Cc1cc(=O)c2cc(C)ccc2[nH]1	13.3	2.3	4.1
Cc1ccc(Nc2nc3c(S(=O)(=O)c4ccc(C)c(C)c4)nnn3c3ccccc23)cc1C	52.9*	24.3	24.7
c1ccc(N2CCN(c3nc(NCC4CCCO4)c4ccccc4n3)CC2)cc1 (stereo unspecified)	17.2	12.3	6.7
Cc1nnc(Nc2cccc(C3CCCNC3)n2)s1 (stereo unspecified)	-38.8	1.7	23.3
O=c1[nH]c(Cc2ccc([N+](=O)[O-])cc2)nc2scc(-c3ccccc3)c12	-13.4	-20.9	-69.2
Cc1ccc(S(=O)(=O)N2CCC(n3cnc4ccc(C)cc4c3=O)CC2)cc1	0.0	18.1	35.2*
CCCn1c(=O)[nH]c2c(C(=O)N3CCc4ccccc4C3)snc2c1=O	-0.9	-4.1	2.5
O=C(O)c1ccc(NC(=O)[C@H](Cc2ccc(O)cc2)NC(=O)c2ccccc2)cc1	-2.0	0.0	·
NC(=O)C1(N2CCCCC2)CCN(c2ncc(C(F)(F)F)cc2Cl)CC1	-0.2	-13.0	-0.5
O=C(NCc1cccc(F)c1)c1ccc2c(c1)NC(=O)C1CCCN21 (stereo unspecified)	66.8*	47.6*	-58.7
SMILES	USP8 inh	USP17 inh	USP30 block
CCC(C)(C)C1CCC2(CC1)N=C(N)Nc1nc3ccccc3n12 (stereo unspecified)	4.4	10.8	69.3*
Cc1cc2cc(CNC(=O)NC3CCCCC3)ccc2n1C	-8.7	33.1*	-83.5
COc1ccc(-c2noc(C3CCCN3C(=O)Nc3cccc(C)c3)n2)cc1 (stereo unspecified)	2.2	9.9	9.3
Cc1ccc(CNc2nc(N)c([N+](=O)[O-])c(NCc3ccccc3)n2)cc1	-10.9	10.0	29.1
O=c1[nH]c2ccc(NCc3cccc(OCc4ccc(F)cc4)c3)cc2[nH]1	-83.5	18.6	1.2
COc1ccc(C(=O)CN2C(=O)COc3cc(C(=O)N[C@H](CO)Cc4ccccc4)ccc32)cc1	-5.1	·	-2.6
CNc1cncc(C2CCN(C(=O)c3ccn(C)n3)CC2)n1	6.0	3.9	1.7
O=C(Nc1cc(Cl)ccc1O)c1ccc(Cn2cnc3ccccc3c2=O)cc1	-0.5	44.5*	-8.1
Cc1cccc(-n2nc(-c3nc(-c4cccc(Cl)c4)no3)c3ccccc3c2=O)c1	-1.0	-3.0	0.3
COc1ccccc1NC(=O)c1cc(S(=O)(=O)N2CCCC2)ccc1Cl	-2.2	0.3	-6.6
Cn1c(N)c(C(=O)COc2ccc([N+](=O)[O-])cc2Cl)c(=O)n(C)c1=O	-62.3	-9.2	0.3
O=C(NCc1ccc(C(F)(F)F)cc1)C1CCN(c2nc3nc[nH]c(=O)c3s2)CC1	-8.0	42.5*	14.2
O=C(CCc1c[nH]c2ccccc12)Nc1ccc(Br)cc1F	18.3	14.3	17.3
CCCc1ccc(S(=O)(=O)Nc2ccccc2F)cc1	14.9	25.8	31.7*
COc1ccc(-c2ccccc2)cc1[C@H]1C[C@@H](NC(C)=O)[C@@H]2CCC[C@H]2O1	2.8	0.4	-1.9
Cc1cccc(-n2ncc3c(N(CCO)CCO)ncnc32)c1	27.7	23.7	33.6*
O=C(c1cc2c(s1)CN(C1CCCC1)C2)N1CCCN(c2ncccn2)CC1	83.8*	21.0	-48.6
C[C@H](NC(=O)C(c1ccccc1)c1ccccc1)c1nnc2ccccn12	7.0	9.0	18.7
Cc1nnc(-c2coc(S(=O)(=O)N3CCN(c4ccccc4C)CC3)c2)o1	9.0	4.2	-3.2
Cc1c(-c2nc(-c3ccccc3Cl)no2)nnn1-c1cccc(F)c1	27.8	35.9*	62.2*
Cc1c(C(=O)N2CCC(Cc3ccccc3)CC2)oc2c1C(=O)CCC2	10.3	18.2	33.5*
CN(Cc1ccc2c(c1)OCO2)C(=O)CCNC(=O)c1ccc(Cl)cc1	3.8	2.1	11.9
CN1C(=O)COc2cc(-c3noc(C(=O)NCC4CCCO4)n3)ccc21 (stereo unspecified)	-2.1	-3.4	8.5
CCN(c1ccc(OC)cc1)S(=O)(=O)N1CCCC(C(=O)NCc2ccc(Cl)cc2)C1 (stereo unspecified)	-8.2	-8.1	-4.3
COc1ccc(CN2Cc3ccccc3OC3(CCC(CO)CC3)C2)cc1 (stereo unspecified)	0.4	4.8	7.5
SMILES	USP8 inh	USP17 inh	USP30 block
O=C(COc1ccc(C2CCCCC2)cc1)Nc1ccc(-c2nn3cnnc3s2)cc1	33.2*	71.6*	65.8*
O=C(NCc1ccc(Cl)cc1)c1ccc2noc(-c3ccccc3)c2c1	-4.6	-20.8	-41.1
COCCCNc1ccn2nc(-c3ccc(C)cc3)cc2n1	-12.9	-37.3	-40.2
Cc1ccc(OCc2nc(C)c(C(=O)NCC3CCCO3)s2)cc1 (stereo unspecified)	-1.2	-10.7	-22.1
O=C1CN(C(=O)COc2ccccc2)C(c2ccccc2)c2cc(Br)ccc2N1 (stereo unspecified)	-1.3	-6.7	·
Cc1cccc(NC(=O)CN(Cc2ccccc2)S(=O)(=O)c2ccccc2F)c1	10.5	8.8	12.9
Cn1c(SCC(=O)Nc2ccc(F)c(F)c2)nnc1-c1cnccn1	14.8	14.4	21.8
Cn1c(CCNC(=O)c2[nH]nc3c2CCc2ccccc2-3)nc2ccccc21	59.4*	77.7*	-11.3
Cc1c(C(=O)NCc2cccc(Br)c2)oc2c1-c1[nH]ncc1CC2	84.3*	62.5*	-28.6
Cc1noc(-c2cccc(=O)n2CC(=O)Nc2ccc(C)c(F)c2)n1	14.0	8.5	30.9*

Assay outcomes: PubChem BioAssay, Buhrlage Lab, Dana-Farber Cancer Institute and Novartis Institutes for BioMedical Research (Cambridge, Mass)
